The structures appear in SMILES notation. About 6,200 (1.7%) of roughly 360,000 compounds were called active.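 Rule for the calls: active = inhibition of at least 50% at 20 µM; inactive = the rest.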 The full list was thinned out, with actives kept by preference.

This assay in a line: inhibition of PEG-3 promoter activity – cell-based, HeLa, luciferase luminescence, primary screen (AID 588405). As to conditions: HeLa PEG-Prom luciferase reporter, overnight, at 20 µM, hits give high values.
On to `CC(C)COC(=O)C1C2C=CC3(CN(C(C)c4ccc(Br)cc4)C(=O)C13)O2` (stereo not drawn), for which the inhibition (in general, the change of the read-out against control, counted positive when it falls) was 6.1% (inactive).

For the compound `NC(c1csc(NC(=O)Nc2cccc(C(F)(F)F)c2)n1)C1CCCCC1` (stereo not drawn), the inhibition is 111% (active).

For the compound `CN(CC(=O)Nc1ccc(Cl)c(C(F)(F)F)c1)C(=O)CCC(=O)c1ccccc1`, the inhibition was 12.6% (inactive).

As to `CN(Cc1ccc(F)cc1)C(=O)CN1C(=O)c2ccccc2S1(=O)=O`, the inhibition was 1.25% (inactive).

With `N#Cc1cccc(NC(=O)c2cc(C3CCCCN3C(=O)CCc3ccccc3)on2)c1` (stereo not drawn), the inhibition was 23.6% (inactive).

As for `COC(=O)c1ccc(COc2ccc(/C=C/C(=O)c3ccc(OC)c(CSCC(=O)O)c3)cc2OC)cc1`, the inhibition was -5.11% (inactive).

Turning to `CC(=O)Nc1ccc(Nc2c3ccccc3nc3ccccc23)cc1`, the inhibition was 106% (active).

Consider `O=C1NCC(c2ccccc2)(c2ccccc2)C(=O)N1`, for which the inhibition was -0.6% (inactive).

Regarding `CC(=O)Nc1c2c(nn1-c1cccc(C)c1)CSC2`, the inhibition was 1.92% (inactive).

Consider `O=C(Nc1ccc2c(c1)OCCO2)C(C1CC1)N1CCC(Cc2ccccc2)CC1` (stereo not drawn), for which the inhibition is -10.2% (inactive).

For the compound `O=C(c1snnc1-c1ccccc1)N1CCOCC1`, the inhibition was 11.7% (inactive).

Regarding `CCN1/C(=C\c2ccc3ccccc3[n+]2CC)Sc2cc(C)ccc21`, the inhibition was 95.8% (active).

As for `Cc1ccc(C(=O)NCC(=O)O)s1`, the inhibition was 13.7% (inactive).

In the case of `CCCC1=Nc2cc(C(=O)NCCN3CCCC3)ccc2Sc2ccccc21`, the inhibition is 16.7% (inactive).

Regarding `CCOC(=O)c1sc(C)c2c1NC(C)(c1cccc3ccccc13)NC2=O` (stereo not drawn), the inhibition is 34.8% (inactive).

As to `COc1ccc(-c2[nH]ncc2/C=N/NC(=O)c2cc(Br)ccc2O)c(OC)c1`, the inhibition is 5.43% (inactive).

`Nc1nonc1-n1nnc(C(=O)N/N=C/c2cc(Br)ccc2O)c1CSC1=NCCS1`: the inhibition is 56.4% (active).

Regarding `CCCS(=O)(=O)NC(=O)C1(C)CCN(C(=O)c2sccc2C)C1` (stereo not drawn), the inhibition is -4.46% (inactive).

Turning to `CC(OC(=O)CNC(=O)c1ccc(Cl)c([N+](=O)[O-])c1)C(=O)NCc1ccco1` (stereo not drawn), the inhibition is 3.12% (inactive).

For `COc1ccc(S(=O)(=O)N2CCCCCC2)cc1C(=O)N(C)Cc1cccc(OC)c1OC`, the inhibition is 5.19% (inactive).

On to `CC(C)C1C(=O)N(Cc2cn(CCC3OCCO3)nn2)CCS(=O)(=O)N1Cc1ccc(-c2ccccc2C(F)(F)F)cc1` (stereo not drawn), for which the inhibition is 12.5% (inactive).

With `O=C(NCCN1CCOCC1)c1ccccc1N1C(=O)[C@@H]2Cc3c([nH]c4ccccc34)C(c3cccc(Cl)c3)N2C1=O` (stereo partly drawn), the inhibition was 20.3% (inactive).

For `CCOC(=O)C1=CCC(c2ccc(F)cc2)N(S(=O)(=O)c2ccc(C)cc2)C1` (stereo not drawn), the inhibition was 18.4% (inactive).

In the case of `COc1ccccc1N(CCOc1ccccc1)S(=O)(=O)c1ccccc1`, the inhibition was 18.4% (inactive).

Take `CCCOc1ccc(F)cc1-c1cc(C(=O)Nc2ccc(F)c(Cl)c2)[nH]n1`: the inhibition is 25.8% (inactive).

`CC(C)(C)C(=O)N(Cc1ccccc1)c1ccccn1`: the inhibition is -2.77% (inactive).

Turning to `CC1(C(=O)NS(=O)(=O)C2CC2)CCCN(C(=O)CSc2ccccc2)C1` (stereo not drawn), the inhibition was 8.07% (inactive).

Turning to `O=C(NC1CCCC1)C(c1c(F)cccc1Cl)N(C(=O)c1csnn1)C1CC1` (stereo not drawn), the inhibition was 16.7% (inactive).

For `Cc1ccc(C(=O)N/C(=C\c2ccc(F)cc2)C(=O)NCCN2CCOCC2)cc1`, the inhibition is -0.33% (inactive).

Consider `O=C(Nc1cccc(-c2cccc(Cl)c2)c1)C1CCN(C2CCC2)CC1`, for which the inhibition is 53.2% (active).

`CC(C)(C)OC(=O)N1CCN(C(=O)c2[nH]c(C(F)(F)F)nc2-c2ccccc2)CC1`: the inhibition is 5.18% (inactive).

As for `CCCNC(=O)C1(C)CCN(C(=O)c2cc(F)ccc2C)C1` (stereo not drawn), the inhibition was -1.83% (inactive).

Turning to `CCN(CC)CCN(C(=O)c1ccc2c(c1)CCCC2)c1nc2c(OC)cccc2s1`, the inhibition is -7.74% (inactive).

Turning to `CCN1CCCC1CNC(=O)c1cc2cc(OC)c(OC)cc2[nH]1` (stereo not drawn), the inhibition is 18% (inactive).

Take `CCN(C(=O)CN1C(=O)/C(=C/c2ccc(F)cc2)SC1=S)C1CCS(=O)(=O)C1` (stereo not drawn): the inhibition is -2.93% (inactive).

As to `CCOC(=O)C1(C)CCCN(C(=O)c2ccc(F)c(Cl)c2)C1` (stereo not drawn), the inhibition is 8.51% (inactive).

As for `CC(C)(C)c1ccc(Oc2ccc(N)cc2)cc1`, the inhibition is 76.7% (active).

Consider `O=C1C=C(c2ccc(Cl)cc2)C(=O)N1Nc1ccccc1`, for which the inhibition is 105% (active).

Take `CCOc1ccc(-c2nc(N)ncc2-c2ccccc2OC)c(O)c1`: the inhibition was 1.53% (inactive).

With `O=[N+]([O-])c1ccc(CN2CC(N3CCC(c4ccccc4)CC3)CS2(=O)=O)cc1` (stereo not drawn), the inhibition is 10% (inactive).

As to `CC(C)(C)N1C(=O)c2c(C(=O)OCc3ccccc3)[nH]c(-c3ccccc3)c2C1=O`, the inhibition was 24.2% (inactive).

`COCCNC(=O)C1(C)CCCN(Cc2cccc(F)c2)C1` (stereo not drawn): the inhibition is 1.57% (inactive).

In the case of `c1ccc2c(c1)CSc1sccc1C2=C1CCNCC1`, the inhibition is 33.5% (inactive).

With `O=C(Nc1cc(Br)ccc1F)c1nc[nH]c1C(=O)NCc1ccccc1`, the inhibition is 2.41% (inactive).

As to `CCOC(=O)c1c(C)[nH]c(C)c1S(=O)(=O)NCCCc1ccco1`, the inhibition is -7.04% (inactive).

Turning to `COc1ccc(CC(=O)Nc2c(C(N)=O)oc3ccccc23)cc1`, the inhibition was 8.96% (inactive).

Turning to `CCc1nc2ccc(C(=O)NC3CCN(Cc4ccccc4)CC3)cn2c1N(C)CCN1CCOCC1`, the inhibition is -22.2% (inactive).

As for `COc1ccc(C)cc1NC(=O)c1[nH]c(C)c(C(C)=O)c1C`, the inhibition is 4.55% (inactive).

For `CCN(CC)CCC(c1ccc2c(c1)OCO2)c1c(OC)cc(OC)c2c(-c3ccccc3)cc(=O)oc12` (stereo not drawn), the inhibition was 56.4% (active).

On to `CCC(=O)N1CCCC1(C)C(=O)Nc1ccc2c(c1)CCN2C(C)=O` (stereo not drawn), for which the inhibition was 4.54% (inactive).

Take `CN(C)C(CNC(=O)c1ccc(OCc2cn3ccccc3n2)cc1)c1ccco1` (stereo not drawn): the inhibition is -55.3% (inactive).

Consider `CC1CC(C)(C)n2c(O)c(N=NC(N)=S)c3cccc1c32` (stereo not drawn), for which the inhibition is 29.2% (inactive).

In the case of `CC(C)OCCCNC(=O)CN1C(=O)/C(=C/c2ccccc2F)Oc2ccccc21`, the inhibition was 4.52% (inactive).

Take `C=C(C)COc1ccc(-c2ncncc2-c2ccc(OC)cc2)c(O)c1`: the inhibition was -25.6% (inactive).

Take `CC(C)Nc1ncnc2c1ncn2[C@H]1CN(Cc2ccncc2)C[C@@H](CO)O1`: the inhibition was -7.45% (inactive).

As to `O=C(c1[nH]ncc1-c1ccc(Cl)cc1)C1CO1` (stereo not drawn), the inhibition is 52% (active).

For `COc1ccc(OC)c(NC(=O)c2sc3nc(C)cc(C)c3c2N)c1`, the inhibition is -12.4% (inactive).

`CC(C)CN1CCC1(C)C(=O)Nc1ccc(OC(F)F)cc1` (stereo not drawn): the inhibition was 3.35% (inactive).

Turning to `COc1ccc(Cl)cc1C=CC=NNC(=O)c1ccncc1`, the inhibition was 97% (active).

For `CCCCSc1[nH]c(=O)c(C(=O)OCC)cc1C#N`, the inhibition is 3.02% (inactive).

Take `O=C(Nc1cccc(-c2cscn2)c1)C1CCN(Cc2ccsc2)CC1`: the inhibition is 5.06% (inactive).

On to `COc1ccc(S(=O)(=O)NC(=O)C2(C)CCN2C(=O)COc2ccc(Cl)cc2)cc1` (stereo not drawn), for which the inhibition is 0.32% (inactive).

On to `CSCCC(c1nnnn1Cc1ccccc1)N1CCN(C/C=C/c2ccccc2)CC1` (stereo not drawn), for which the inhibition was 11.4% (inactive).

In the case of `Clc1cccc(-c2nc(NCC3CCCO3)c3ccccc3n2)c1` (stereo not drawn), the inhibition was 17.2% (inactive).

In the case of `Cc1cc(C)c2nc3nc(C)cc(C)c3c(N)c2c1`, the inhibition is 59.9% (active).

With `Cc1ccc(C(=O)O/N=C(\N)c2ccccn2)cc1Cl`, the inhibition was 62.4% (active).

As for `COc1cccc(/C=C2\SC(=S)N(CCCC(=O)N3CCOCC3)C2=O)c1`, the inhibition is -13.7% (inactive).

Take `Cc1nn(CC(=O)NCCc2ccccc2)c(=O)c2cc3occc3n12`: the inhibition was -8.09% (inactive).

On to `O=C(CNC(=O)Cc1ccccc1)N=Nc1c(O)[nH]c2ccc(Br)cc12`, for which the inhibition was -7.31% (inactive).

Take `CSc1ccc(CN2CCC2(C)C(=O)Nc2ccc(C)c(O)c2)cc1` (stereo not drawn): the inhibition was -4.73% (inactive).

Take `C/C(CC(=O)Nc1cccc(C(F)(F)F)c1)=N\NC(=O)C(=O)NCC(C)C`: the inhibition is -1.6% (inactive).

For `CCOC(=O)C(=Cc1ccccc1)C(=O)c1ccccc1`, the inhibition is 103% (active).

In the case of `Cc1cccc2nc(CSc3nc4[nH]ncc4c(=O)n3-c3cccc(Cl)c3)cc(=O)n12`, the inhibition is 38.6% (inactive).

As for `Cc1nc2c(OCc3ccc(Cl)cc3)cccn2c1N(C)Cc1cccs1`, the inhibition is 6.73% (inactive).

For the compound `CCOc1cc(-c2conc2N)cc(OCC)c1OCC`, the inhibition was 10.1% (inactive).

On to `CC(C)Oc1cc(F)ccc1-c1cc(C(=O)Nc2cccc(Cl)c2)[nH]n1`, for which the inhibition is -14.2% (inactive).

`O=C(Nc1nnc(-c2ccc(F)cc2)s1)c1c(F)cccc1Cl`: the inhibition is -27.2% (inactive).

Consider `CCNC(=O)C1CCCN(C(=O)c2ccc(OC)cc2OC)CC1` (stereo not drawn), for which the inhibition is -2.59% (inactive).

Take `CN(C)CCCn1c(=O)n(Cc2ccccc2)c(=O)c2c3c(sc21)CCCCC3`: the inhibition is 89.8% (active).

Take `COc1ccc(C(=O)n2nc(-c3ccc(Cl)cc3)nc2N)cc1OC`: the inhibition was 10.6% (inactive).

In the case of `Nc1nonc1-n1nnc(C(=O)N/N=C\c2ccncc2)c1CN1CCCCC1`, the inhibition was 23.4% (inactive).

For the compound `Cc1onc(NC(=O)c2ccc([N+](=O)[O-])o2)c1Br`, the inhibition was 14.7% (inactive).

Consider `Cc1ccc(-c2cn3cc(C)ccc3n2)cc1`, for which the inhibition was 88.8% (active).

Take `COc1ccc(OC)c(NC(=O)C2(C)CCN2C(=O)Cc2ccccc2)c1` (stereo not drawn): the inhibition was 0.38% (inactive).

As to `CC(C)(C)CC(C)(C)NCC(O)COCCOc1ccc(Br)cc1` (stereo not drawn), the inhibition is 103% (active).

For the compound `Cc1ccc(-c2ccc(/C=C(\C#N)C(N)=S)o2)c([N+](=O)[O-])c1`, the inhibition is -30.5% (inactive).

Consider `Cc1ccc(NN=C2C(=O)OC(C)(C)OC2=O)c(C)c1`, for which the inhibition is -290% (inactive).

On to `Cc1cccc(NC(=O)c2ccc([N+](=O)[O-])o2)c1`, for which the inhibition was 65.2% (active).

The values are drawn from PubChem BioAssay AID588405 (Sanford-Burnham Center for Chemical Genomics, 2011).
